Screening results from PubChem BioAssay.
In the library only some 2.3% were active in any assay of this set; here they are far more common.
M1 PAM: positive allosteric modulators of human M1 muscarinic receptor. AID 588819. CHO-K1 hM1, Fluo-8 calcium fluorescence, ACh EC20; 0% = ACh EC20, 100% = maximal ACh. P11229. activation, % at 3 µM. hit rate 0.088% among 360,000; in the data active means activation above about 19%, passing the limit was not always enough
Target sequence (P11229 whole entry, looked up): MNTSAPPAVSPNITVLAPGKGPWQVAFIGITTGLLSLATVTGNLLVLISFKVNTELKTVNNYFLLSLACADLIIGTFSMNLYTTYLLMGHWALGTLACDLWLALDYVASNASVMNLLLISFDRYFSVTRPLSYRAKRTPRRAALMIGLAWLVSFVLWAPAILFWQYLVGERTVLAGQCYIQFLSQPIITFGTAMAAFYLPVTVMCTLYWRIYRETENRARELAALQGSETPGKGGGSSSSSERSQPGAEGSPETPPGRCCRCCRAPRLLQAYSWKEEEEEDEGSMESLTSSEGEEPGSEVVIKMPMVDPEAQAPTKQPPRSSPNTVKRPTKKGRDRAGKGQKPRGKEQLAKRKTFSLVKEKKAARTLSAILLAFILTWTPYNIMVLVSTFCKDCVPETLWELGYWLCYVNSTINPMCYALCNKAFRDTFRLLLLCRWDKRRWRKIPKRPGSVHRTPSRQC
M1 ag: agonists of human M1 muscarinic receptor. CHO-K1 hM1, Fluo-8 calcium fluorescence, agonist mode; 0% DMSO, 100% acetylcholine EC100. activation, % at 3 µM. hit rate 0.33% among 360,000. AID 588814;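 active means activation above the run's mean compound activation plus 3 SD, cut at about 16% in these data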;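 further: peak over basal fluorescence ratio within a 140 s kinetic read after compound addition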
CHRM1 antagonist: blocks human M1 muscarinic receptor; P11229; CHO-K1 hM1, Fluo-8 calcium fluorescence, ACh EC80 antagonist; inhibition, % at 3 µM; hit rate 1.3% among 360,000;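 active means percent inhibition above its own plate's cutoff, namely the mean of that plate's compound wells plus 3 SD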;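 further: peak over basal fluorescence ratio during 140 s after agonist addition; 0% = ACh EC80 plus DMSO and 100% = DMSO alone without agonist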
CHO-K1 Ca PAM: nonselective activator or artifact in parental CHO-K1 calcium assay. ATP EC20, Fluo-8 calcium fluorescence; 0% at ATP EC20, 100% at ATP max. hit rate 0.02% among 360,000. activation, % at 3 µM;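 active means activation above the run cutoff, the mean activation of all test compounds plus 3 SD, cut at about 40% in these data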;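 further: peak over basal fluorescence ratio in a 140 s read after ATP addition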
CHO-K1 Ca antag: M1 antagonist counterscreen hit in parental CHO-K1 cells. ATP-induced calcium, Fluo-8 fluorescence. inhibition, % at 3 µM. hit rate 0.6% among 360,000. AID 602250;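 active means inhibition above a per-plate cutoff, the plate's mean sample inhibition plus 3 SD, cut at about 24% in these data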;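 further: 0% = DMSO plus EC80 ATP and 100% = DMSO alone without ATP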
CHO-K1 Ca ag: M1 agonist counterscreen hit in parental CHO-K1 cells; Fluo-8 calcium fluorescence; scaled to maximal ATP response, vehicle zero; activation, % at 3 µM; hit rate 0.48% among 360,000; in the data active means activation above about 15%;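 further: untransfected CHO-K1 host cells lacking M1 receptor as counterscreen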
The depositor's hits bear a star; . = not tested or not shown.

SMILES	M1 PAM	M1 ag	CHRM1 antagonist	CHO-K1 Ca PAM	CHO-K1 Ca antag	CHO-K1 Ca ag
COc1ccc(CCNC(=O)c2cc(-c3ccccn3)nc3c(Cl)cccc23)cc1OC	5	-3	-11	0	-5	0
CCCCN1CCC(=O)C(C(=O)OCC)=C1C(=O)OCC	7	-2	-13	12	-19	0
CCCn1c(=O)c(C(=O)NCc2ccncc2)c(O)c2ccccc21	7	-2	-13	1	29*	-1
COc1ccc2[nH]c3c(NCCCOC(C)C)ncnc3c2c1	-13	-8	11	-1	-7	2
CCOC(=O)c1sc(NC(=O)CSc2ccccn2)c(C#N)c1C	2	-4	3	-6	-12	0
CCCNC(=O)c1ccccc1C(=O)NCCC	-3	-1	-8	18	-9	1
C/C(=N\Nc1ccccn1)c1ccc(OC(F)F)cc1	4	-6	-8	16	-2	17*
CC(C)(C)c1cc(C(=O)NNC(=O)Nc2cccc(Cl)c2)n(Cc2ccccc2)n1	-8	-6	16	-23	29*	0
Cc1ccc2c(c1)N(C(=O)CCC(=O)NCCN1CCOCC1)CCO2	-7	-2	14	-2	10	4
N#C/C(=C/c1ccc(O)cc1)C(=O)NCc1ccc(Cl)cc1	3	8	7	-15	5	2
O=C(Nc1ccc(Br)c2ccccc12)c1ccc2ccccc2c1O	-14	1	23	-10	14	18*
O=C(O)c1ccc(-n2c(=O)c3ccccc3c3ccccc3c2=O)cc1	-12	-3	11	-16	31*	0
COc1ccc(S(=O)(=O)Nc2ccccc2C(=O)Nc2nc(-c3ccc(F)cc3)cs2)cc1OC	-14	-5	29	-7	33*	15
CSc1nc2c(=S)[nH]c(=S)[nH]c2s1	6	3	-2	11	-8	1
CC(C)(O)C#Cc1ccc(CN2CCN(C3CCCC3)C(CCO)C2)cc1 (centres undefined)	-22	-7	53*	12	-19	3
COc1ccc2c(c1)OC[C@H]1[C@H]2N2C(=O)CN(CCc3c[nH]c4ccccc34)C(=O)[C@@]2(C)[C@H]1c1ccccc1	12	0	-22	-3	-8	0
Nc1cc(=O)[nH]c(=S)n1-c1ccccc1	10	1	-2	-7	32*	0
Cc1cc(NC(=O)c2ccc3c(c2)C(=O)N(C2CCCCC2)C3=O)no1	5	-2	-7	13	-10	0
CCOC(=O)Cc1csc(NC(=O)c2sc3nc4c(C)cc(C)cc4cc3c2N)n1	-20	-1	32*	11	-11	2
O=[N+]([O-])c1cccnc1N1CCC(c2cc(-c3ccc(Cl)cc3Cl)n[nH]2)CC1	-1	-2	3	-7	17	0
O=C(C[n+]1cc(-c2ccc(Cl)cc2)n2c1CCC2)N1c2ccccc2Sc2ccccc21	-26	-8	97*	-3	4	0
O=C(NC1CCCCCC1)c1cccc(N2CCCC2=O)c1	-13	-3	6	-6	32*	0
O=[N+]([O-])c1ccc(S(=O)(=O)NCCS(=O)(=O)N2CCN(c3ccccc3)CC2)cc1	-5	2	8	-23	7	6
CCOC(=O)CSc1nc2ccc(NC(=O)CSc3nnnn3Cc3ccccc3)cc2s1	-5	-3	21	3	10	2
CCN(CC)c1cc2c(c3c1ccn3C)C1CCC2C1 (centres undefined)	-11	-9	23	0	25*	0
C(=C\c1ccccc1)/CN1CCN(C(c2cc3ccccc3o2)c2nnnn2-c2ccc3c(c2)OCCO3)CC1 (centres undefined)	-25	-4	76*	4	-9	1
O=C(CN1CCCC1)NN=C(c1ccccc1)c1ccccc1	-22	-6	64*	20	-13	1
O=C1NC[C@H](CCCCN2C[C@H](Cc3ccccc3)N(Cc3ccccc3)C(=O)C2=O)N(CC2CCCCC2)C1=O	.	.	.	-4	-5	0
